Test results taken from PubChem BioAssay (NCATS).
Results filed as inconclusive are left out. Activity calls are given as the source filed them. Unless noted, calls follow the shape of the dose curve; as a rule, active = well fitted curve in either direction with a large enough effect (not every such curve was filed as active); inconclusive = small, poorly fitted or top-dose-only effect, or another doubt; inactive = flat fitted curve, though single readings scatter.

Key:
[1] = molecular target: Lysosomal acid glucosylceramidase (Homo sapiens) (UniProt P04062); assay: Glucocerebrosidase-p2 (AID 348; in the data active = potency below about 10 µM; also: potency is read from the fitted curve at half-maximal effect); conditions: purified GBA, blue fluorogenic substrate, 40 min
Summary of the method: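 Compounds titrated from 0.6 nM upwards against 0.2 nM enzyme in pH 5.9 citric acid/KH2PO4, taurocholate, tween-20; blue fluorogenic substrate 80 uM, 40 min room temperature, stopped and read Ex 365/Em 440 for AC50.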

[2] = AP1 Signaling Pathway (AID 357); conditions: ME-180 AP-1-bla reporter, EGF-induced, beta-lactamase ratio, 5 h; at 7.69 µM (top of the series) unless noted;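 also: ME-180 reporter cells stimulated with EGF at its EC50 level; % is scaled to controls: 0 for no effect and ±100 for the full control effect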
Summary of the method: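 A ratiometric CCF4 readout (405 nm excitation; 460 and 530 nm emission) quantified AP-1-driven beta-lactamase in ME-180 cells after 5 h with compound and EC50 EGF; AC50 values were derived for activators and inhibitors.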

[3] = Stat Signaling Pathway (AID 446);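 also: ME-180 cervical cancer cells given 40 pM IL-6 alongside compound; SIE-controlled beta-lactamase reporter measured as 460/530 nm FRET emission ratio; % is scaled to controls: 0 for no effect and ±100 for the full control effect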
Summary of the method: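 ME-180 SIE-bla cells; overnight plating; cpd + IL-6 40 pM, 5 h, 37 C; LiveBLAzer 2.5 h RT; 460/530 nm emission ratio. Normalized to 300 pM IL-6 and 125 nM JAK inhibitor controls.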

[4] = molecular target: 3',5'-cyclic-AMP phosphodiesterase 4B (Homo sapiens) (UniProt Q07343); assay: qHTS Assay for Inhibitors of PDE-IV (AID 607; active = well fitted activation curve with a large enough effect in the main read-out, with a control signal flat, not every such curve was filed as active; also: % of control where 0% means no effect)
Summary of the method: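 ACTOne HEK293 cells carry a modified cAMP-gated CNG channel and express endogenous PDE4; plated 1000 cells/well, compounds up to 22.9 uM final. Membrane-potential dye fluorescence (ex 535/em 590) was read; parental cells received 10 uM forskolin + 100 uM RO 20-1724.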

[5] = molecular target: Glucocorticoid receptor (Homo sapiens) (UniProt P04150); assay: GR-GFP Redistribution (AID 450;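 active = compounds whose dose series gives a full or clear partial fitted curve of increased nuclear translocation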; also: potency is read from the fitted curve at half-maximal effect); conditions: U2OS GR-GFP nuclear translocation, laser cytometry, 2 h
[6] = molecular target: Glucocorticoid receptor (Homo sapiens) (UniProt P04150); assay: GR-EFC Redistribution (AID 451; calls by dose curve; also: potency is read from the fitted curve at half-maximal effect); conditions: CHO-K1 GR-EFC translocation, beta-gal luminescence, 2 h
Summary of the method: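 CHO-K1 cells stably expressing nuclear-localized β-gal enzyme acceptor and GR fused C-terminally to the enzyme donor fragment; ligand-driven nuclear translocation restores β-gal by complementation. Compounds titrated up to 46 uM final, 2 h at 37 °C; luminescence read.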

[7] = molecular target: Ubiquitin carboxyl-terminal hydrolase 1 (Homo sapiens) (UniProt O94782); assay: Inhibitors of USP1/UAF1: Pilot qHTS (AID 504865; active = well fitted inhibition curve with a large enough effect;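 also: rhodamine fluorescence freed from ubiquitin-rhodamine substrate followed over time; top concentration of the series differs between compounds; % is scaled to controls: 0 for no effect and ±100 for the full control effect; nearly all actives have a fitted effect of over 35% in size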)
Summary of the method: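 1nM USP1/UAF1 + cpd, 15 min RT; start w/ Ub-Rho 150nM final; kinetic FL 480/540 nm, 6 reads q60 s. Buffer 50mM HEPES pH 7.8, 0.5mM EDTA, 1mM TCEP, 0.01% Tween-20, 0.1 mg/ml BSA.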

[8] = NFAT Signaling Pathway (AID 444); conditions: Jurkat NFAT-bla M1, carbachol, beta-lactamase ratio, 5 h; at 7.69 µM (top of the series) unless noted;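 also: carbachol stimulus at about its EC50 of 1 µM final; % is scaled to controls: 0 for no effect and ±100 for the full control effect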
Summary of the method: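 Jurkat cells carrying an NFAT-driven β-lactamase reporter and co-transfected muscarinic M1 receptor were treated with compound plus carbachol (1 uM final, an EC50 level) for 5 h at 37 °C. CCF4 loading followed for 1 h at RT; 460/530 nm ratio gave %activity.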

[9] = molecular target: Mitogen-activated protein kinase 10 (Mus musculus) (UniProt Q61831); assay: JNK3 AlphaScreen Assay (AID 530);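 also: kinase came from lysate of stimulated human HepG2 cells; signal reports phosphorylation of biotinylated GST-cJun 1-79 at Ser73 with 10 µM ATP; % is scaled to controls: 0 for no effect and ±100 for the full control effect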
Summary of the method: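 Inhibitors reduce antibody binding to phosphorylated biotin-cJun, lowering AlphaScreen luminescence. Lysates from HepG2 cells pre-activated by IL-1beta plus TNF-alpha supplied JNK3; compounds were titrated.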

Chain of Lysosomal acid glucosylceramidase (Homo sapiens) (P04062 whole entry, looked up): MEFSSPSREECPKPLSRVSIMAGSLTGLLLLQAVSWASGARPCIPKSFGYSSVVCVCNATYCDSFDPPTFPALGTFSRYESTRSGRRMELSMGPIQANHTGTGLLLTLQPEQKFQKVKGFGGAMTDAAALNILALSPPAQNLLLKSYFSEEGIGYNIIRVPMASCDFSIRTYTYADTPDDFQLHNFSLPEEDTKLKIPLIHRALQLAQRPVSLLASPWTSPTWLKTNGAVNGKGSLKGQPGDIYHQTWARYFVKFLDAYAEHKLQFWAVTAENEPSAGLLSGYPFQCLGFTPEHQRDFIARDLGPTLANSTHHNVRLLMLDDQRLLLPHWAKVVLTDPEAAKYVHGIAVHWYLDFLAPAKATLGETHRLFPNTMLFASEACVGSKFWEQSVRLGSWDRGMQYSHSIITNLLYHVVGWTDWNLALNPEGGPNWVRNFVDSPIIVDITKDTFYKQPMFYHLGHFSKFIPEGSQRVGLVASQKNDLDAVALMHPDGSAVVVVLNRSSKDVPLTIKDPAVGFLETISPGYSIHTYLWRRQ
Chain of 3',5'-cyclic-AMP phosphodiesterase 4B (Homo sapiens) (Q07343 whole entry, looked up): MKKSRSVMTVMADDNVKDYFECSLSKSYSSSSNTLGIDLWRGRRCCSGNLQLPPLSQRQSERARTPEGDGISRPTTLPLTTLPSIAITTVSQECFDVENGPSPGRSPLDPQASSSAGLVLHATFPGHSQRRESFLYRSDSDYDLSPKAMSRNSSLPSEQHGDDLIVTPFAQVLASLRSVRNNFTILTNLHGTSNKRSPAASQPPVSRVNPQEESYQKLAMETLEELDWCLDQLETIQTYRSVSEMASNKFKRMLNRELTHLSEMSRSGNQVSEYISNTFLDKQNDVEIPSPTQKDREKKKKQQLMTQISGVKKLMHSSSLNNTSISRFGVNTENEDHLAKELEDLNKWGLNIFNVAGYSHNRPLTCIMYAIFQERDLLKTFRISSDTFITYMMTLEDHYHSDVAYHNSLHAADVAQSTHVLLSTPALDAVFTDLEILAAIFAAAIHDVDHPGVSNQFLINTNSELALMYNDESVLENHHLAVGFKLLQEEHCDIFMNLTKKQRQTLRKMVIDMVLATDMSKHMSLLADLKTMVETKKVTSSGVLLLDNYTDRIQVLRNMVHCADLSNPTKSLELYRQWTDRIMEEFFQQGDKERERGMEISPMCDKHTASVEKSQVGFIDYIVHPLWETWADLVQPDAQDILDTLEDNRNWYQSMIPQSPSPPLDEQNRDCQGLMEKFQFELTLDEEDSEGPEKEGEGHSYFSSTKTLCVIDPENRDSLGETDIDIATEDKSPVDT
Chain of Glucocorticoid receptor (Homo sapiens) (P04150 whole entry, looked up, the tested form may be a part): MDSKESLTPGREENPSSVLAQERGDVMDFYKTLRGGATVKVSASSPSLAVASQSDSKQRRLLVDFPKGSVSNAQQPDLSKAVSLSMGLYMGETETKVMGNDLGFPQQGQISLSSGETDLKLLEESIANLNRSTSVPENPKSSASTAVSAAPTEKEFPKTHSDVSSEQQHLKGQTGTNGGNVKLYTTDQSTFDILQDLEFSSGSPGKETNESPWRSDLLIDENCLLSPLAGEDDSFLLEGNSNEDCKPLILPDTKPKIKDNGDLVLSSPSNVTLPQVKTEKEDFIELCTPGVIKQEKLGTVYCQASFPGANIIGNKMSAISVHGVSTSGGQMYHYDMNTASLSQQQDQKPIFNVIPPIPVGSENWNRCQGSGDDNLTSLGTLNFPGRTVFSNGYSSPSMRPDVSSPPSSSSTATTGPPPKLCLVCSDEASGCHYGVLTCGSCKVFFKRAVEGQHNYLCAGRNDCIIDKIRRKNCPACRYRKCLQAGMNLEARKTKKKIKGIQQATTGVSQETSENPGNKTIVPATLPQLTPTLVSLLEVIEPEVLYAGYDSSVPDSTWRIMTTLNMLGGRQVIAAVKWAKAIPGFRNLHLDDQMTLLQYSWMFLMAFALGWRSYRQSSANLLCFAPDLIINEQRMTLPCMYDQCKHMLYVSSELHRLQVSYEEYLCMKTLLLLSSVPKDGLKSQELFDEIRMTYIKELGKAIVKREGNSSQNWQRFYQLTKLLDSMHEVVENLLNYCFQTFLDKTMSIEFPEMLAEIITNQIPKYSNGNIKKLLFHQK
Chain of Ubiquitin carboxyl-terminal hydrolase 1 (Homo sapiens) (O94782 whole entry, looked up): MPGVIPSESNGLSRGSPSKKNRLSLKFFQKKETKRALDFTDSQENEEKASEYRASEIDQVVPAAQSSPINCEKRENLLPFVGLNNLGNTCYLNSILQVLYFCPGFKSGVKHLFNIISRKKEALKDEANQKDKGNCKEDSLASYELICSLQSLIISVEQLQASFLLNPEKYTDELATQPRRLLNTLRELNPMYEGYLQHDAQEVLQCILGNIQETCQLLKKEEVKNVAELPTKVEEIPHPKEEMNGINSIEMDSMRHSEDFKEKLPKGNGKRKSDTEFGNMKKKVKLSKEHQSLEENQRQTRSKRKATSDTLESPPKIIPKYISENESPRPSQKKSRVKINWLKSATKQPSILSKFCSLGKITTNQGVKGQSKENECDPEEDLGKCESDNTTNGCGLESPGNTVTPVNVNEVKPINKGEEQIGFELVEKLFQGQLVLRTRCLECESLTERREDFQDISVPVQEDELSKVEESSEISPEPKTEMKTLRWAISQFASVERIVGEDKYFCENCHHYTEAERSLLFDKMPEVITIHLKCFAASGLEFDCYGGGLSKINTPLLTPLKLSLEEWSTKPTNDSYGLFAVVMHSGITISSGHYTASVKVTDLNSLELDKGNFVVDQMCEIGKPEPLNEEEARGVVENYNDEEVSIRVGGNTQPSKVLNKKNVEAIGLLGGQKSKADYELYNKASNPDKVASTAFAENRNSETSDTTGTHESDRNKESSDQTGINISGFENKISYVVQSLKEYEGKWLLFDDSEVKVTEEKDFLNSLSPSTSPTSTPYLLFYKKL

COc1ccc(-c2nc3cnc(N4CCOCC4)nc3n(-c3ccc(OC)cc3)c2=O)cc1
inactive: Potency [1] > 11.4 µM | activity change, negative = inhibition [2] -5.89% | outcome [3] | Potency [4]

COc1ccc(-c2nc3cnc(Oc4cccc(Cl)c4)nc3n(C[C@H]3CCCO3)c2=O)cc1
inactive: Potency [1] > 11.4 µM | activity change, negative = inhibition [2] -13.7% | Potency [5] > 9.22 µM | Potency [6] > 46 µM | Potency [4] | Potency [7]

Cc1ccccc1-c1nc(Nc2ccncc2)c2ccccc2n1
inactive: activity change, negative = inhibition [2] -17.3% | activity change, negative = inhibition [8] 6.78% | outcome [3] | Potency [5] > 46 µM | Potency [6] > 46 µM | Potency [9]

COCCn1c(=O)c(-c2ccc(F)cc2)nc2cnc(Nc3cccc(OC)c3)nc21
inactive: Potency [1] > 11.4 µM | activity change, negative = inhibition [2] -8.42% | activity change, negative = inhibition [8] -5.01% | outcome [3] | Potency [5] > 9.22 µM | Potency [6] > 46 µM | Potency [9] | Potency [4] | Potency [7]

COCCn1c(=O)c(-c2ccc(F)cc2)nc2cnc(Oc3ccccc3)nc21
inactive: Potency [1] > 11.4 µM | activity change, negative = inhibition [8] 9.44% | outcome [3] | Potency [5] > 9.22 µM | Potency [6] > 46 µM | Potency [9] | Potency [4] | Potency [7]

CN1CCN(c2ncc3nc(-c4ccccc4)c(=O)n(Cc4cccs4)c3n2)CC1
inactive: Potency [1] > 11.4 µM | activity change, negative = inhibition [2] 7.66% | activity change, negative = inhibition [8] -9.53% | outcome [3] | Potency [5] > 9.22 µM | Potency [6] > 46 µM | Potency [4] | Potency [7]

COc1ccc(Oc2ncc3nc(-c4cc(F)cc(F)c4)c(=O)n(C4CC4)c3n2)cc1
inactive: Potency [1] > 11.4 µM | activity change, negative = inhibition [2] -9.27% | activity change, negative = inhibition [8] -5.46% | outcome [3] | Potency [5] > 9.22 µM | Potency [6] > 46 µM | Potency [9] | Potency [4] | Potency [7]

CCNc1ncc2ncc(=O)n(Cc3cccc(OC)c3)c2n1
inactive: Potency [1] > 11.4 µM | activity change, negative = inhibition [2] -7.38% | activity change, negative = inhibition [8] 8.9% | outcome [3] | Potency [6] > 46 µM | Potency [9] | Potency [7]

COc1ccc2[nH]cc(CCNc3ncncc3-c3ccc4c(c3)OCO4)c2c1
inactive: Potency [1] > 11.4 µM | activity change, negative = inhibition [2] -27.8% | outcome [3] | Potency [6] > 46 µM | Potency [9] | Potency [4] | Potency [7]

Cc1cnc(CNc2ncnc3ccc(-c4ccccc4Cl)cc23)cn1
inactive: Potency [1] > 11.4 µM | activity change, negative = inhibition [2] 14.6% | activity change, negative = inhibition [8] 7.91% | Potency [5] > 46 µM | Potency [6] > 46 µM | Potency [7]

CS(=O)(=O)Nc1cccc(-c2nc(Nc3ccncc3)c3ccccc3n2)c1
inactive: activity change, negative = inhibition [2] -17.9% | outcome [3] | Potency [5] > 46 µM | Potency [6] > 46 µM | Potency [9] | Potency [7]
active: Potency [1] 7.2 µM

O=c1c(-c2ccccc2)nc2cnc(N3CCOCC3)nc2n1CCc1ccccc1
inactive: Potency [5] > 9.22 µM | Potency [6] > 46 µM | Potency [7]

CN1CCN(c2ncc3nc(CCc4ccccc4)c(=O)n(CCc4ccccc4)c3n2)CC1
inactive: Potency [1] > 11.4 µM | activity change, negative = inhibition [2] -6.08% | activity change, negative = inhibition [8] -18.1% | outcome [3] | Potency [6] > 46 µM | Potency [9] | Potency [7]

CN(C)C(=O)c1ccc(-c2nc(Nc3ccccc3)c3ccccc3n2)cc1
inactive: Potency [1] > 11.4 µM | activity change, negative = inhibition [2] -10.3% | activity change, negative = inhibition [8] 2.53% | outcome [3] | Potency [5] > 46 µM | Potency [9]

N#Cc1ccccc1-c1ccc2ncnc(NCc3cccnc3)c2c1
inactive: activity change, negative = inhibition [2] -14.7% | activity change, negative = inhibition [8] 17.5% | outcome [3] | Potency [6] > 46 µM | Potency [7]

CN1CCN(c2ncc3nc(-c4cccc(C#N)c4)c(=O)n(CCc4ccccc4)c3n2)CC1
inactive: Potency [1] > 11.4 µM | activity change, negative = inhibition [2] 11.8% | activity change, negative = inhibition [8] -0.0285% | outcome [3] | Potency [5] > 9.22 µM | Potency [6] > 46 µM | Potency [9] | Potency [4] | Potency [7]

COc1ccc(-n2c(=O)c(-c3cccs3)nc3cnc(N4CCN(C)CC4)nc32)cc1
inactive: Potency [1] > 11.4 µM | activity change, negative = inhibition [2] 8.48% | activity change, negative = inhibition [8] 4.91% | outcome [3] | Potency [5] > 9.22 µM | Potency [6] > 46 µM | Potency [4] | Potency [7]

Cn1cc(-c2nc3cnc(N4CCNCC4)nc3n(CCc3ccccc3)c2=O)c2ccccc21
active: activity change, negative = inhibition [8] 91.4% [activator]
inactive: Potency [5] > 9.22 µM | Potency [4]

Cn1cc(-c2nc3cnc(N4CCNCC4)nc3n(C3CC3)c2=O)c2ccccc21
inactive: activity change, negative = inhibition [8] 28.9% | Potency [5] > 9.22 µM | Potency [6] > 46 µM | Potency [4] | Potency [7]

CCNc1ncc2nc(CCc3ccccc3)c(=O)n(C3CC3)c2n1
inactive: activity change, negative = inhibition [2] -7.57% | activity change, negative = inhibition [8] 11.9% | outcome [3] | Potency [5] > 9.22 µM | Potency [6] > 46 µM | Potency [9] | Potency [7]

COc1ccc(Oc2ncc3nc(-c4ccccc4)c(=O)n(C[C@H]4CCCO4)c3n2)cc1
inactive: Potency [1] > 11.4 µM | activity change, negative = inhibition [8] -3.65% | outcome [3] | Potency [5] > 9.22 µM | Potency [6] > 46 µM | Potency [9] | Potency [4] | Potency [7]

COc1ccc2[nH]cc(CCNc3ncnc4ccc(-c5cccc(C#N)c5)cc34)c2c1
inactive: outcome [3] | Potency [6] > 46 µM | Potency [9] | Potency [7]
